Compound activity from PubChem BioAssay.
KKLEB tox – counter-screen for CF NF-kB inhibitors: cytotoxicity; KKLEB CF airway cells viability, ATPlite luminescence, overnight; active compounds read low; cells stimulated with P. aeruginosa culture filtrate; activity change (cytotoxicity), % at 5 µM; hit rate 0.36% among 360,000; AID 602141;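 active means corrected activity change at or below -50% at 5 µM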
HIF-2a inh – blocks HIF-2a reporter activity | hit rate 0.72% among 360,000 | 786-0 RCC cells HIF-2a reporter, luciferase luminescence, overnight | inhibition, % at 18.8 µM | AID 624352;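 active means inhibition of the luminescence signal of 40% or more relative to plate controls, in a single-dose primary screen at 18.75 µM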
Peg3 promoter – Peg3 promoter activity inhibition; HeLa PEG-Prom luciferase reporter, luminescence, overnight; inhibition, % at 20 µM; hit rate 1.7% among 360,000; AID 588405;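 active means inhibition of at least 50% at 20 µM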
CF NFkB block – blocks PAF-induced NF-kB reporter in cystic fibrosis cells | KKLEB NF-kB-GFP reporter, GFP fluorescence overnight | inhibition, % at 5 µM | hit rate 0.86% among 360,000 | AID 588850;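 active means at least 50% inhibition at 5 µM, scaled per plate between neutral and stimulator controls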;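 further: PAF is a Pseudomonas aeruginosa culture filtrate used as stimulus; plate controls were PAF-stimulated DMSO wells for no effect and unstimulated DMSO wells for full effect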
Shn3 3UTR inh – inhibitors of Schnurri-3 3'UTR reporter in osteoblasts; Clone20 osteoblast Shn3 3'UTR firefly luciferase, 24 h; hit rate 0.52% among 360,000; inhibition, % at 12.5 µM;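 active means mean inhibition of at least 75% with every replicate also reaching 75%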;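 further: 0% = median of neutral control wells and 100% = pilot-screen positive control compound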
TRPM1 prom inh – MITF TRPM1 promoter inhibition in SK-MEL-5 cells; inhibition, % at 12.5 µM; AID 488899; SK-MEL-5 TRPM1 promoter luciferase, 24 h; hit rate 0.83% among 330,000;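 active means mean inhibition across replicates of 60% or more, whatever share of single replicates reaches that level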
An asterisk follows results filed as active; x = no result given. The list is not random: actives were taken first. Their share in the collection is about 2.7%.

SMILES	KKLEB tox	HIF-2a inh	Peg3 promoter	CF NFkB block	Shn3 3UTR inh	TRPM1 prom inh
COc1ccc(C(=O)C[C@@H]2OC3CCCCC3N2S(=O)(=O)c2ccc(C)cc2)cc1OC (stereo partly specified)	x	11.0	x	x	x	x
C/C(=N\NC(=O)C(C)Oc1ccc([N+](=O)[O-])cc1)c1ccccn1 (stereo unspecified)	-9.2	-17.1	44.2	0.7	82.8*	83.1*
COc1ccc(-c2c[n+]3c4n2CCCCC4=C(c2ccccc2)C3)cc1	16.6	-13.1	40.8	-7.4	29.3	77.9*
Cc1cc(SCC(=O)N/N=C/c2ccc(O)c(O)c2O)c(C)cc1Br	-6.1	22.7	41.4	-8.7	73.4	65.5*
CCCC/C=C1/CCC(CN(C)C)C1=O (stereo unspecified)	11.9	-4.7	98.5*	-24.4	0.6	74.5*
CCCC(=O)N1CCC1(C)C(=O)NS(=O)(=O)c1cc2c(cc1C)CCCS2(=O)=O (stereo unspecified)	0.9	13.9	3.0	-6.5	-1.6	x
CN1CCN(C(=O)C2Cc3c(-c4ccc5c(c4)OCO5)ccnc3O2)CC1 (stereo unspecified)	22.3	6.0	13.5	-20.4	-10.8	x
COc1cccc(Nc2nc(C(N)COCc3ccccc3)cs2)n1 (stereo unspecified)	-24.7	8.7	47.5	22.7	9.5	x
CSc1ccc(CNC(=O)C2(C)CCCN(C(C)C)C2)cc1 (stereo unspecified)	2.5	-7.1	-12.9	5.5	0.9	x
Cc1cc(N2C(=O)C=CC2=O)c([N+](=O)[O-])cc1C	-1.1	50.5*	105.4*	65.5*	89.4*	32.0
CN(Cc1ccc(Cl)c(Cl)c1)C(=O)c1cccc(S(=O)(=O)N2CCN(Cc3ccccc3)CC2)c1	-4.4	12.1	35.2	-9.8	86.9*	13.9
Cc1ccc(-c2cc(C(=O)Nc3ccc(S(=O)(=O)N4CC(C)OC(C)C4)cc3)[nH]n2)c(O)c1 (stereo unspecified)	-8.1	21.3	42.7	13.0	36.8	-5.3
CCOc1ccc(-c2cc(C(=O)N3CCCC3)c3ccccc3n2)cc1	-23.7	-199.6	-202.2	-11.5	-78.5	-66.7
O=C(NC(Sc1ccc(Cl)cc1)C(=O)O)c1ccccc1 (stereo unspecified)	0.6	10.2	20.1	-34.4	-14.1	x
CCOc1ccc(C(=O)Nc2cc(C)ccn2)cc1	-56.7*	5.5	37.5	7.8	10.6	32.6
COc1ccc(C(=O)N2CCC(NC(=O)C(Cc3ccccc3OC)NC(C)=O)CC2)cc1 (stereo unspecified)	8.7	-0.6	5.9	-10.4	-11.4	11.7
COc1cc2[nH]c(=O)n(CCCCCC(=O)N3CCN(c4ccccc4)CC3)c(=O)c2cc1OC	-4.8	26.0	57.5*	15.0	-12.5	-8.5
Cc1cc(C)c2c(c1)/C(=N/Nc1ccc(S(N)(=O)=O)cc1[N+](=O)[O-])CCC2	-18.9	8.1	61.2*	21.7	36.1	-10.4
O=C(Nc1nc2cc3c(cc2s1)OCCO3)c1ccc([N+](=O)[O-])o1	-43.5	-197.1	48.8	82.7*	-15.0	35.4
CN1C(=O)C(=O)/C(=C(/O)c2ccccc2)C1c1ccc(Br)cc1 (stereo unspecified)	1.6	21.6	-1.8	-1.2	-5.6	-5.0
COc1ccc(C(=O)NC(=C(Cl)Cl)S(=O)(=O)c2ccc(C)cc2)cc1	-5.0	-10.4	14.2	-16.1	-4.9	-0.1
COc1cc(NC(=O)c2ccc([N+](=O)[O-])o2)ccc1NC(=O)c1ccco1	-15.3	-45.0	57.2*	9.5	68.2	84.2*
COC(=O)c1cccc2c1-c1ccccc1/C2=N/O	-15.1	32.2	12.1	72.5*	12.1	-9.2
Cc1cc(C(=O)N/N=C/c2cc(Br)ccc2OC(=O)c2ccccc2Cl)n[nH]1	-9.9	-15.1	24.1	-20.7	90.5*	22.8
c1ccc(COc2ccc(-c3cc4nc(NCCCn5ccnc5)ccn4n3)cc2)cc1	-8.1	-217.5	-32.2	2.0	-9.5	x
SMILES	KKLEB tox	HIF-2a inh	Peg3 promoter	CF NFkB block	Shn3 3UTR inh	TRPM1 prom inh
COc1ccc(NC(=O)CSc2nc3ccccc3c(=O)n2CCCN2CCC(C)CC2)c(OC)c1	-13.4	16.7	69.2*	16.9	10.5	-21.8
c1ccc(-c2ccc(OCCCNC3CCCC3)cc2)cc1	-10.4	6.0	74.3*	5.1	-27.6	-12.8
COCCN1C(=O)COc2ccccc2C1C(=O)Nc1ccc2c(c1)OCCO2 (stereo unspecified)	x	3.2	x	x	x	x
O=C(NCCOc1ccccc1)c1ccccc1Cl	12.6	-163.2	-168.7	-9.0	-9.1	-74.1
CCCCn1c(N)c(N(CCOC)C(=O)CN(C)S(=O)(=O)c2ccc(F)cc2)c(=O)[nH]c1=O	2.7	5.2	3.0	-19.3	-20.0	-0.2
Cc1nn(-c2ccc(F)cc2)c2nc(N)c(C#N)c(-c3cccs3)c12	-15.4	10.1	84.2*	14.5	3.7	7.6
Nc1nc(Cl)cc(N2CCC(c3cc(-c4ccc(Cl)cc4)n[nH]3)CC2)n1	4.8	12.2	21.6	-7.3	80.9*	65.2*
COCCNC(=O)C1(C)CCCN(C(=O)c2cccc(OC(F)(F)F)c2)C1 (stereo unspecified)	6.1	6.7	-3.3	10.6	3.6	x
COc1ccc(C2CC(c3cccc(Cl)c3)=NN2c2ccc(S(N)(=O)=O)cc2)cc1 (stereo unspecified)	2.2	-8.4	54.0*	20.2	8.9	-4.3
Cc1cc(O)c(-c2cc(O)c(C)cc2O)cc1O	-6.3	16.4	69.6*	-3.4	-16.3	25.4
O=C(Nc1nc(-c2ccccn2)cs1)c1cc(Cl)ccc1[N+](=O)[O-]	-2.4	-48.9	46.8	-43.6	97.0*	79.3*
O=C1C=CC(=O)c2c(O)c(CO)c(CO)c(O)c21	19.7	-6.1	-8.3	7.6	-4.4	102.8*
c1ccc(-c2cc3nc(NCC4CC4)nc(NCC4CCCCC4)c3s2)cc1	-83.7*	15.6	93.2*	81.7*	87.6*	x
COC(=O)CCCC[C@@H]1O[C@H](CCc2ccccc2)Cc2[nH]c(=S)[nH]c(=O)c21	x	-5.2	x	x	x	x
CC1(C)CC(Cc2ccc(Cl)nc2)N(C(=O)OC(C)(C)C)C1 (stereo unspecified)	-4.6	-4.2	-1.3	13.9	1.6	x
Cc1ccc(NC(=O)NCC2CCN(Cc3cc(C)ccc3Cl)CC2)c(C)c1	-1.2	5.7	10.2	4.0	-13.1	-5.5
CN(C)CCCN(C(=O)c1ccc(S(=O)(=O)N2CCc3ccccc3C2)cc1)c1nc2c(F)cc(F)cc2s1	-6.5	13.3	-33.7	10.1	-15.7	35.3
O=C(Nc1sc2c(c1C(=O)O)CCCC2)c1ccccc1Cl	-4.6	-52.2	-4.0	9.1	-9.2	2.1
